Data taken from PubChem BioAssay (Tox21).
“And” between values parts separate entries of the source, which are not always exact repeats. Identical values can stand only once. Inconclusive results are not listed. Entries that show only a call come without a potency. Some compounds were tested as several samples or in several runs, with calls that do not always agree. The source made the active and inactive calls. Unless noted, the call rests on the fitted dose curve; in most records, active means well fitted curve in the direction sought with a large enough effect in the repeat runs; inconclusive means weak or mixed curves; inactive means no such curve, though single readings can be large; an effect the other way counts as inactive or inconclusive.

Legend:
[1] = qHTS assay to identify small molecule agonists of the estrogen receptor alpha (ER-alpha) signaling pathway in the presence of an antagonist - cell viability counter screen (AID 1259386);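 further: series mostly up to about 92 µM; cells exposed to compounds for 22 h at 37 °C before the viability read; nearly all actives have a fitted effect of over 30% in size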
How it was run: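 Using estrogen-depleted VM7Luc4E2 cells, the 15-concentration compound series was applied together with 10.0nM ICI-182,780 and incubated 22hr at 37C/5% CO2. Cell viability was then scored by CellTiter-Fluor.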

[2] = biological target: Progesterone receptor (Homo sapiens) (UniProt P06401); test: qHTS assay to identify small molecule agonists of the progesterone receptor (PR) signaling pathway (AID 1346784; calls by dose curve; further: nearly all actives have a fitted effect of over 30% in size)
How it was run: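 Fluorescence from LiveBLAzer B/G FRET substrate cleavage (2 hr, RT) reported PR activation in PR-UAS-bla HEK 293T cells treated 16 hr at 37C/5% CO2 with compounds; medium contained 2% charcoal-stripped FBS.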

[3] = biological target: Progesterone receptor (Homo sapiens) (UniProt P06401); test: qHTS assay to identify small molecule antagonists of the progesterone receptor (PR) signaling pathway (AID 1346795; active means well fitted inhibition curve with a large enough effect in the signal ratio in the repeat runs, not every such curve was filed as active; the % refers to the signal ratio)
How it was run: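 Fluorescence intensity measured 2 hr after adding beta-lactamase FRET substrate to PR-UAS-bla HEK293T cells that had been co-treated 16 hr with compound and 1 nM R5020 (final concentration) in 2% charcoal-stripped FBS.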

[4] = qHTS assay to identify small molecule antagonists of the progesterone receptor (PR) signaling pathway - cell viability counter screen (AID 1346798); further: series mostly up to about 92 µM; nearly all actives have a fitted effect of over 50% in size
How it was run: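 CellTiter-Glo luminescence; PR-UAS-bla HEK293T, 3,000 cells/well; compound + R5020, 16 hr, 37C/5% CO2; 30 min RT before read.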

[5] = qHTS assay to identify small molecule agonists of the progesterone receptor (PR) signaling pathway - cell viability counter screen (AID 1346799; calls by dose curve; further: nearly all actives have a fitted effect of over 45% in size)
How it was run: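 In parallel with the beta-lactamase readout, cytotoxicity toward PR-UAS-bla HEK293T cells was measured by CellTiter-Glo luminescence following 16 hr compound incubation in 2% charcoal-stripped FBS medium.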

[6] = qHTS assay to identify small molecule antagonists of the TGF-beta/Smad signaling pathway - cell viability counter screen (AID 1346824); further: nearly all actives have a fitted effect of over 50% in size
How it was run: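 SBE-bla HEK 293T cells, incubated overnight, then compound plus 0.25 ng/mL TGF-beta1 (stock added) for 5 hr at 37 C. Viability was read in the same wells by CellTiter-Glo luminescence after 30 min at room temperature.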

[7] = qHTS assay to identify small molecule agonists of the TGF-beta/Smad signaling pathway - cell viability counter screen (AID 1346829); further: top concentration of the series differs between compounds; nearly all actives have a fitted effect of over 45% in size
How it was run: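 Luminescence from CellTiter-Glo, read after a 30 min room-temperature incubation, gives cell viability of SBE-bla HEK 293T cells treated 5 hr with compounds at 37 C.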

[8] = qHTS assay to identify small molecule agonists of the TGF-beta/Smad signaling pathway (AID 1346859; active means well fitted activation curve with a large enough effect in the signal ratio in the repeat runs, not every such curve was filed as active; the % refers to the signal ratio; further: series mostly up to about 77 µM)
How it was run: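 After overnight seeding, SBE-bla HEK 293T cells are dosed with compounds in DMSO and kept 5 hr at 37 C, 5% CO2. LiveBLAzer-type FRET substrate is then applied for 2 hr at room temperature.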

[9] = biological target: Thyrotropin-releasing hormone receptor (Homo sapiens) (UniProt P34981); test: qHTS assay to identify small molecule antagonists of the thyrotropin-releasing hormone receptor (TRHR) signaling pathway (AID 1346877; active means well fitted inhibition curve with a large enough effect in the repeat runs, not every such curve was filed as active; further: series mostly up to about 51 µM)
How it was run: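 Calcium signal in dye-loaded TRHR/HEK293 cells; compounds added 5 min before TRH (1 nM final); fluorescence monitored 3 min at 1 s steps.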

[10] = Human pregnane X receptor (PXR) small molecule agonists, qHTS cell viability counter screen (AID 1346977); further: nearly all actives have a fitted effect of over 50% in size
How it was run: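 Viability counter screen: CellTiter-Fluor signal in PXR-Luc HepG2 cells, 24hr compound exposure, 37C, 5% CO2.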

[11] = Caspase-3/7 induction in HepG2 cells by small molecules, qHTS assay (AID 1346978); further: nearly all actives have a fitted effect of over 15% in size
How it was run: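 Wild-type HepG2 cells, 2,000/well, settled 5 hr at 37 C and 5% CO2, then compound-treated for 17 hr; caspase-3/7 activity read by luminescent Caspase-Glo 3/7 after 30 min at room temperature.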

[12] = Caspase-3/7 induction in CHO-K1 cells by small molecules, qHTS cell viability counter screen (AID 1346979); further: nearly all actives have a fitted effect of over 35% in size
How it was run: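 Viability readout by fluorescence (CellTiter-Fluor) on wild-type CHO-K1 cells exposed for 16hr at 37C and 5% CO2 to compounds delivered in DMSO; reagent incubated 1hr before reading.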

[13] = Caspase-3/7 induction in CHO-K1 cells by small molecules, qHTS assay (AID 1346980); further: nearly all actives have a fitted effect of over 15% in size
How it was run: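 Wild-type CHO-K1 cells exposed to compounds for 17hr at 37 C, 5% CO2. Caspase-3/7 activity then measured by Caspase-Glo 3/7 luminescence after 30min at room temperature.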

[14] = Caspase-3/7 induction in HepG2 cells by small molecules, qHTS cell viability counter screen (AID 1346981); further: series mostly up to about 92 µM; nearly all actives have a fitted effect of over 30% in size
How it was run: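 After a 5-hr attachment period at 37 C and 5% CO2, wild-type HepG2 cells received compounds in DMSO. Sixteen hours later CellTiter-Fluor was dispensed and the fluorescent signal quantified after a further hour.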

[15] = biological target: Nuclear receptor subfamily 1 group I member 2 (Homo sapiens) (UniProt O75469); test: Human pregnane X receptor (PXR) small molecule agonists, qHTS assay (AID 1346982); further: nearly all actives have a fitted effect of over 35% in size; further: potency means the concentration at half of the fitted maximal effect
How it was run: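 Tox21 qHTS; PXR-Luc HepG2; compounds pinned from DMSO; 24 hr, 37 C; ONE-Glo luciferase detection, 30 min room temperature.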

[16] = biological target: Thyrotropin receptor (Homo sapiens) (UniProt P16473); test: qHTS assay to identify small molecule antagonists of the thyroid stimulating hormone receptor (TSHR) signaling pathway (AID 1259385; calls by dose curve; further: nearly all actives have a fitted effect of over 20% in size)
How it was run: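 TSHR-HEK293 cells (800/well) plated 18 h, then compounds with Ro20-1724 and TSH at 1.5 ng/mL final, 30 min at room temperature. cAMP quantified by HTRF (cAMP-d2/anti-cAMP-cryptate, 1 h); 15 concentrations in triplicate.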

[17] = biological target: Thyrotropin-releasing hormone receptor (Homo sapiens) (UniProt P34981); test: qHTS assay to identify small molecule agonists of the thyrotropin-releasing hormone receptor (TRHR) signaling pathway (AID 1346891; calls by dose curve;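 further: HEK293 cells expressing TRHR with calcium dye readout; series mostly up to about 58 µM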)
How it was run: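 Compounds were tested as agonists at 15 concentrations, in triplicate, on TRHR-Hek293 cells; calcium-sensitive dye fluorescence was recorded for 3 min following addition.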

[18] = biological target: Nuclear receptor subfamily 1 group I member 2 (Rattus norvegicus) (UniProt Q9R1A7); test: Rat pregnane X receptor (rPXR) activation by small molecules, qHTS assay (AID 1346983); conditions: rPXR luciferase reporter cells, One-Glo luminescence, 24 h; max activation: stronger effect = higher value; further: nearly all actives have a fitted effect of over 20% in size
How it was run: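 Cell-based rPXR activation assay: rPXR cells, 2,000 per well, rested 5hr at 37 C, then exposed to compounds in DMSO for 24 hr at 37 C. Luciferase activity read by One-Glo luminescence after 30 min at room temperature.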

[19] = biological target: Nuclear receptor subfamily 1 group I member 2 (Homo sapiens) (UniProt O75469); test: CYP3A4 induction through human pregnane X receptor (PXR) by small molecules, qHTS assay (AID 1346984); further: nearly all actives have a fitted effect of over 40% in size
How it was run: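 Cells (DPX-2; HepG2 with PXR element plus CYP3A4-promoter luciferase) settled 5hr, then were treated 24hr at 37C. A 3hr, 3uM-final Luciferin-IPA step preceded luminescence measurement with One-Glo.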

[20] = biological target: Nuclear receptor subfamily 1 group I member 2 (Homo sapiens) (UniProt O75469); test: Human pregnane X receptor (PXR) activation by small molecules, qHTS assay (AID 1346985); further: nearly all actives have a fitted effect of over 40% in size
How it was run: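 DPX-2 cells (HepG2 co-transfected with a PXR response element and a CYP3A4-promoter luciferase construct) were seeded at 2,000 per well, rested 5 hr at 37C, then exposed to DMSO-dissolved compounds for 24 hr. Activation was read as luciferase luminescence.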

Sequence of Progesterone receptor (Homo sapiens) (P06401 whole entry, looked up): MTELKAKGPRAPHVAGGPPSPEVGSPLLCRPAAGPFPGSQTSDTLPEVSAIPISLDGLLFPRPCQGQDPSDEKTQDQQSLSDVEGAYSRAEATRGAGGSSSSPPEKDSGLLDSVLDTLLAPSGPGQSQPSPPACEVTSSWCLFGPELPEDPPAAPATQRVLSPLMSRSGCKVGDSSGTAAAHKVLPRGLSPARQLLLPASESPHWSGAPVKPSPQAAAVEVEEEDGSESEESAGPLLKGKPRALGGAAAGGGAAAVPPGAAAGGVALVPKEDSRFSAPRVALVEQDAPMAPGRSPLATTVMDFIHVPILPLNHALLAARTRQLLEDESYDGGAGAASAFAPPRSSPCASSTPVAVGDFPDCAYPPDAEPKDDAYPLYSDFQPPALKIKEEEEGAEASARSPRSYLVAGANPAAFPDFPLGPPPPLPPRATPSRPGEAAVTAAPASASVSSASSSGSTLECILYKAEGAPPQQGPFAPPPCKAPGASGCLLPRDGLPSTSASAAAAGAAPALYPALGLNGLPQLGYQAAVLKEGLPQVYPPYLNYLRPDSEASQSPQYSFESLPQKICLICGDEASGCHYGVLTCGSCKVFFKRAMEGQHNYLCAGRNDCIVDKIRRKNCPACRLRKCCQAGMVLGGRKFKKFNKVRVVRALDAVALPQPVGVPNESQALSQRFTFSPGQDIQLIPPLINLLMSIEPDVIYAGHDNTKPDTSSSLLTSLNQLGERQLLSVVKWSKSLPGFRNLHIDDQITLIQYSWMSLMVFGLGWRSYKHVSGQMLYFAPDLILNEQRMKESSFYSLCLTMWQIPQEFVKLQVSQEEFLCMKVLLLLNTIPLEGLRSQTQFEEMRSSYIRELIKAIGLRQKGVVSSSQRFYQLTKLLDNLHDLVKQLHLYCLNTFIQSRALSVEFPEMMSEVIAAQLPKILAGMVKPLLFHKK
Sequence of Nuclear receptor subfamily 1 group I member 2 (Homo sapiens) (O75469 whole entry, looked up): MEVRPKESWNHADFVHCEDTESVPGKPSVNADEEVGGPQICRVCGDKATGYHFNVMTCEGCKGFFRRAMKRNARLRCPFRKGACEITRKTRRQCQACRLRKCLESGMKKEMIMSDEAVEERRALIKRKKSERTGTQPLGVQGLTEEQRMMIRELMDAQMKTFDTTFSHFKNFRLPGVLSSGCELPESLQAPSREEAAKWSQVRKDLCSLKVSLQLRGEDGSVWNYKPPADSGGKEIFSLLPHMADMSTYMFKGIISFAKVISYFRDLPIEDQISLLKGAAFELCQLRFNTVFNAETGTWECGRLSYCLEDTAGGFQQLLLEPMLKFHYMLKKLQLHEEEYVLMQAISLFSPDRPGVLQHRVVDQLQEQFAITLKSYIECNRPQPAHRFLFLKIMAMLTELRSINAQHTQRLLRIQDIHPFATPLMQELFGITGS
Sequence of Thyrotropin-releasing hormone receptor (Homo sapiens) (P34981 whole entry, looked up): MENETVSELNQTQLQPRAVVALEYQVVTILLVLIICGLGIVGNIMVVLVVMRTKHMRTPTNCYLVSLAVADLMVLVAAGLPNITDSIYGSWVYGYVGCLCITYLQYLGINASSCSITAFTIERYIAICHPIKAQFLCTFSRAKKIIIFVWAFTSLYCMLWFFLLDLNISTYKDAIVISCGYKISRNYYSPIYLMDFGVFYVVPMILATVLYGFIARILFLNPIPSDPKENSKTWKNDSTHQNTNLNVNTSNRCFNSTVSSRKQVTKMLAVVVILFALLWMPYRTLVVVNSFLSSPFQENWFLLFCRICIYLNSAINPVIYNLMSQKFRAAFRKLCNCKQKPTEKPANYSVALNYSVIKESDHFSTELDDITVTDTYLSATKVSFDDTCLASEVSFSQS
Sequence of Thyrotropin receptor (Homo sapiens) (P16473 whole entry, looked up): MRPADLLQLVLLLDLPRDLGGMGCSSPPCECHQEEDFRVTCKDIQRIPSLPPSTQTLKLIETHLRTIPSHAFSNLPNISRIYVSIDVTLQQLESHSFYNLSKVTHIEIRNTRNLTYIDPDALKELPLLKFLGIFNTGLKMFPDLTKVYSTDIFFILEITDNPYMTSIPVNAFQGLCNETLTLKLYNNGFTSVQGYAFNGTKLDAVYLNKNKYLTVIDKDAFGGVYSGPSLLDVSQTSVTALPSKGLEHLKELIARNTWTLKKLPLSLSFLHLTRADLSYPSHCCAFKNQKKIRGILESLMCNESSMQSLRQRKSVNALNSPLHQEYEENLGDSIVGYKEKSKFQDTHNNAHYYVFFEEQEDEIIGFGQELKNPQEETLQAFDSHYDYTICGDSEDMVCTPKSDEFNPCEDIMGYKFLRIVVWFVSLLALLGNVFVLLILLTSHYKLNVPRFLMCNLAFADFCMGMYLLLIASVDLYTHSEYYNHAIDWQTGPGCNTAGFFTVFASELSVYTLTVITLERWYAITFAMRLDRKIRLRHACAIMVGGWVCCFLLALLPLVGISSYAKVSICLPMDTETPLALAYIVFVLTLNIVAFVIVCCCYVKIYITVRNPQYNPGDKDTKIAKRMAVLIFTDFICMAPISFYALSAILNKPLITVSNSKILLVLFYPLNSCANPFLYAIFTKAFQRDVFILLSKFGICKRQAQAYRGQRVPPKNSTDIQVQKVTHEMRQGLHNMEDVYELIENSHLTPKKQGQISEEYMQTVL
Sequence of Nuclear receptor subfamily 1 group I member 2 (Rattus norvegicus) (Q9R1A7 whole entry, looked up): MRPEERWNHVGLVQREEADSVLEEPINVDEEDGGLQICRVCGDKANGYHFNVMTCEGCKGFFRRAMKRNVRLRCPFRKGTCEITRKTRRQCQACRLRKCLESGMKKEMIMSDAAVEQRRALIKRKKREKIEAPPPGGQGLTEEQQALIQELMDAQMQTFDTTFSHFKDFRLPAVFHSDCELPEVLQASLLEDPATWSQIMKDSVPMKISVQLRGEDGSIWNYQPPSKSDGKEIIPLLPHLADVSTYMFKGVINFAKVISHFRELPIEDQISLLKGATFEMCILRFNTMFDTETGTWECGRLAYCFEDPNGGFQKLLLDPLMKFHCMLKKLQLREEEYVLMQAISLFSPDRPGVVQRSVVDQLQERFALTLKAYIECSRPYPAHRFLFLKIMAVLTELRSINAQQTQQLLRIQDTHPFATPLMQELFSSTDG

| Compound | Potency [1] | Potency [2] | Potency [3] | Potency [4] | outcome [5] | Potency [6] | Potency [7] | outcome [8] | outcome [9] | Potency [10] | outcome [11] | Potency [12] | outcome [13] | Potency [14] | Potency [15] | outcome [16] | outcome [17] | max activation [18] | Potency [19] | Potency [20] |
| --- | --- | --- | --- | --- | --- | --- | --- | --- | --- | --- | --- | --- | --- | --- | --- | --- | --- | --- | --- | --- |
| COS(=O)(=O)OC | inactive | inactive | inactive | inactive | inactive | inactive | inactive | inactive | inactive | inactive | inactive | inactive | inactive | inactive | inactive |  |  |  |  |  |
| C=CC(=O)OCC(CC)CCCC (centres undefined) |  | inactive | inactive | inactive | inactive | inactive | inactive | inactive |  | inactive | inactive | inactive | inactive | inactive |  | inactive |  |  |  |  |
| CNC(=O)O/N=C/C(C)(C)S(C)(=O)=O | inactive | inactive | inactive | inactive | inactive | inactive | inactive | inactive | inactive | inactive | inactive | inactive | inactive | inactive | inactive |  |  |  |  |  |
| O=C(O)Cc1ccccc1 | inactive | inactive | inactive | inactive | inactive | inactive | inactive | inactive | inactive | inactive | inactive |  | inactive | inactive | inactive |  | inactive |  |  |  |
| C[C@]12CC[C@H](O)CC1=CC[C@@H]1[C@@H]2CC[C@]2(C)C(=O)CC[C@@H]12 |  | inactive |  | inactive | inactive | inactive | inactive |  |  | inactive | inactive | inactive | inactive | inactive | 54.5 µM (active) and 48.6 µM (active) and inactive | inactive |  | -3.38% (inactive) | inactive | inactive |
| CN(C)C(=O)C(c1ccccc1)c1ccccc1 | inactive | inactive | inactive | inactive | inactive | inactive | inactive | inactive | inactive | inactive | inactive | inactive | inactive | inactive | inactive and 19.3 µM (active) |  |  |  |  |  |
| CN(C)NC(=O)CCC(=O)O |  | inactive | inactive | inactive | inactive | inactive | inactive | inactive |  | inactive | inactive |  | inactive | inactive | inactive | inactive |  |  |  |  |
| O=C(O)C(Br)Br | inactive | inactive | inactive | inactive | inactive | inactive | inactive | inactive | inactive | inactive | inactive | inactive | inactive | inactive | inactive |  | inactive |  |  |  |
| C[C@H]1C(=O)O[C@@H]2CCN3CC=C(COC(=O)[C@](C)(O)[C@]1(C)O)[C@H]23 |  |  |  | inactive | inactive | inactive | inactive | inactive | inactive | inactive | inactive |  | inactive | inactive | inactive | inactive |  | -2.06% (inactive) | inactive | inactive |
| CC(=O)C1CCOC1=O (centres undefined) |  | inactive | inactive | inactive | inactive | inactive | inactive | inactive |  | inactive | inactive |  | inactive | inactive | inactive | inactive |  |  |  |  |
| Cc1ccc(N=C=O)cc1N=C=O |  | inactive | inactive | inactive | inactive | inactive | inactive | inactive | inactive | inactive | inactive |  | inactive | inactive | 60.9 µM (active) and inactive |  | inactive |  |  |  |
